# Screens as filed in PubChem BioAssay.
# In the library only some 2.8% were active in any assay of this set; here they are far more common.
# TGFb inhibitor: qHTS for Inhibitors of TGF-b; HepG2 CAGA-GFP TGF-b/SMAD3 reporter, GFP fluorescence, 18 h; TGF-beta stimulated, 500 pg/mL final; Potency, µM (highest dose often 46.1 µM), without a hit: top-dose activity, negative = inhibition, usual class: inhibitors; hit rate 1.2% among 410,000; AID 588855, 2011; further: on the % scale 0 is the no-effect control and ±100 the full control effect; nearly all actives have a fitted effect of over 65% in size
#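 Per well, imaged GFP fluorescence of HEPG2 CAGA-GFP cells gives the signal; cells get compound, then TGF-beta (500 pg/mL final), 18 h at 37 degrees C; %Activity versus -TGF-beta and +DMSO controls.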
# ATXN2 expr inh: Primary qHTS for Inhibitors of ATXN expression. HEK-293 ATXN2-luciferase reporter, luminescence, 24 h. Potency, µM (top dose mostly 57 µM), for inactives: top-dose activity change, negative = inhibition, actives largely listed as inhibitors. hit rate 0.72% among 360,000; further: on the % scale 0 is the no-effect control and ±100 the full control effect; nearly all actives have a fitted effect of over 55% in size
#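 ATXN2-luciferase reporter cells (luciferase flanked by upstream and downstream ATXN2 gene portions) were treated 24 h at 37 °C with compounds at up to 57 uM. SteadyGlo luminescence gave expression; GF-AFC fluorescence gave viability.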
# HepG2 tox-1: qHTS for Inhibitors of TGF-b: Cytotox Counterscreen; HepG2 CAGA-GFP viability, ATP luminescence, 18 h; Potency, µM (series often up to 46.1 µM), without a hit: top-dose activity change, negative = cytotoxicity, hits mostly cytotoxic; hit rate 0.76% among 410,000
#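 HepG2 CAGA-GFP cells (1000/well, DMEM with 1% FBS) received compound, then TGF-beta at 500 pg/mL final, and were incubated 18 hours at 37 degrees C. Viability was read by CellTiter-Glo luminescence. Media-only wells were set as complete cell-killing and DMSO as no toxicity.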
# HttQ103 aggreg: qHTS Multiplex Assay to Identify Dual Action Probes in a Cell Model of Huntington: Aggregate Formation (GFP) | AID 1688, 2009 | hit rate 1.1% among 220,000 | PC12 HttQ103-GFP aggregates, Acumen cytometry, 40 h | Potency, µM (titrated, usually from 46.1 µM), inactives show at the highest dose activity change, negative = inhibition, most hits filed as inhibitors; further: on the % scale 0 is the no-effect control and ±100 the full control effect; nearly all actives have a fitted effect of over 60% in size
#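 Read-out: GFP aggregate count by laser scanning cytometer (488 nm excitation, 500-530 nm emission, 1–25 µm objects >6 SD above background). Cells: PC12, inducible HTTex1-Q103-GFP, 100 nM tebufenozide; compounds titrated.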
# HTT cytoprotect: qHTS Multiplex Assay to Identify Dual Action Probes in a Cell Model of Huntington: Cytoprotection (ATP). hit rate 0.14% among 230,000. PC12 HTT-Q103 induced, cytoprotection, ATP luminescence, 40 h. AID 1471, 2008. Potency, µM (highest dose often 56.4 µM), for inactives: cytoprotection (ATP increase), actives largely listed as activators; further: % of control where 0% means no effect; nearly all actives have a fitted effect of over 45% in size
#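 Cells were plated at 1500 per well in phenol red-free DMEM with 5% equine and 5% calf serum. Tebufenozide (100 nM final) and compounds were added, then ATPlite reagent, and luminescence was read.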
# S2 tox: Viability Counterscreen for Primary qHTS for Inhibitors of ATXN expression; S2 cells (HEK-293 line with an ATXN2-luciferase reporter) viability, CellTiter-Fluor protease fluorescence, 24 h; Potency, µM (top dose mostly 56.7 µM), hits mostly cytotoxic; hit rate 0.49% among 400,000; AID 651635, 2014; further: nearly all actives have a fitted effect of over 40% in size
# TGFb CAGA inh: qHTS for Inhibitors of TGF-b: Confirmation of Cherry Picks; Potency, µM (series often up to 46.1 µM), without a hit: top-dose activity, negative = inhibition, actives largely listed as inhibitors; shares compounds with TGFb inhibitor; HepG2 CAGA-GFP TGF-b reporter, GFP fluorescence, 18 h; cells stimulated with TGF-beta, 500 pg/mL; AID 720534, 2013; hit rate 63% among 1,600; further: on the % scale 0 is the no-effect control and ±100 the full control effect; nearly all actives have a fitted effect of over 65% in size
# HepG2 tox-2: qHTS for Inhibitors of TGF-b: Cytotox Counterscreen for Cherry Picks; shares compounds with TGFb inhibitor; HepG2 CAGA-GFP viability, ATP luminescence, 18 h; cells stimulated with TGF-beta, 500 pg/mL; Potency, µM (top dose mostly 46.1 µM), inactives show top-dose activity, negative = cytotoxicity, most hits filed as inhibitors; hit rate 27% among 1,600; further: on the % scale 0 is the no-effect control and ±100 the full control effect; nearly all actives have a fitted effect of over 70% in size
# CCL64 TGFb inh: qHTS for Inhibitors of TGF-b: CCL64 Cells Orthogonal Assay for Cherry Picks. hit rate 41% among 1,600. shares compounds with TGFb inhibitor. Potency, µM (highest dose often 46.1 µM), inactives show at the top dose activity, negative = inhibition, hits mostly inhibitors. CCL64 CAGA-GFP reporter, TGF-b stimulated, GFP fluorescence, 18 h; further: nearly all actives have a fitted effect of over 65% in size
# COP TGFb inh: qHTS for Inhibitors of TGF-b: Hit Validation in HepG2 Cells using COP promoter. HepG2 COP-GFP TGF-b reporter, GFP fluorescence, 18 h; cells stimulated by added recombinant TGF-beta. AID 720537, 2013. shares compounds with TGFb inhibitor. Potency, µM (top dose mostly 46.1 µM), for the others: at the top dose activity, negative = inhibition, actives largely listed as inhibitors. hit rate 3% among 1,600; further: nearly all actives have a fitted effect of over 70% in size
# Numbers without * were called inactive; i = inactive; ? = inconclusive; · = no result shown; ! = not confirmed by another sample; [ ] = dose if it differs, or a comment. The call rests on the fitted dose curve; in most records, active means well fitted curve in the direction sought with a large enough effect; inconclusive means small, poorly fitted or top-dose-only effect, or another doubt; inactive means no such curve, though single readings can be large; an effect the other way counts as inactive or inconclusive. Potency means the concentration at half of the fitted maximal effect.
SMILES,TGFb inhibitor,ATXN2 expr inh,HepG2 tox-1,HttQ103 aggreg,HTT cytoprotect,S2 tox,TGFb CAGA inh,HepG2 tox-2,CCL64 TGFb inh,COP TGFb inh
O=c1c2cn[nH]c2nc(SCc2cc(=O)n3cc(Br)ccc3n2)n1-c1ccc(Br)cc1,?,-30%,0%,9%,5%,i,·,·,·,·
O=S(=O)(NCCOc1ccccc1Cl)c1ccc2oc3ccccc3c2c1,16µM*,2%,-29%,·,·,i,18µM*,?,?,88%
COc1ccccc1C1CN(Cc2cn(C)nc2C)Cc2ccccc2O1 (stereo unspecified),·,·,·,·,·,i,·,·,·,·
Cc1cccc(CCN2C(Nc3ccccc3)=NC[C@@H]2CC(C)C)c1,6.3µM*,?,1%,·,·,?,5.2µM*,?,?,87%
FC(F)(F)c1ccccc1Cc1c(-c2ccccc2)nc2ccc(Cl)cn12,16µM*,40%,-23%,·,·,i,?,-16%,-1%,7%
C[C@@H](O)[C@H]1C(=O)N2C(C(=O)OCOC(=O)C(C)(C)C)=C(SC3CN(C4=NCCS4)C3)[C@H](C)[C@H]12,·,-4%,·,·,·,·,·,·,·,·
Cc1cc(C(=O)NCCCC(=O)O)c(C)o1,15%,·,-1%,3%,3%,·,·,·,·,·
Cc1ccc(N2CCN(C(=O)c3ccccc3)CC2)c(C)c1,10µM*,-25%,-31%,?,7%,i,?,7%,18µM*,15%
CC(=O)O[C@H]1CC[C@@]2(C)[C@@H](CC[C@@]3(C)[C@H]2C(=O)C=C2[C@H]4C[C@](C)(C(=O)OCCN5CCCCC5)CC[C@]4(C)CC[C@@]23C)C1(C)C,·,·,·,·,-3%,·,·,·,·,·
Cc1ccsc1/C=N/NC(=O)c1ccc([N+](=O)[O-])cc1,-3%,18%,-31%,-9%,9%[10 µM],i,·,·,·,·
CCOC1OC(=O)C[C@H]1NC(=O)[C@@H]1CCCN1C(=O)[C@@H](NC(=O)c1ccc(N)c(Cl)c1)C(C)(C)C (stereo partly specified),·,51%,·,·,·,·,·,·,·,·
CN(C)CCCN(C(=O)c1ccc(Br)s1)c1nc2ccc(F)cc2s1,3%,-18%,12%,·,·,i,·,·,·,·
Cc1ccc(N2CCN(C(=O)c3cc(C(=O)c4ccccc4C)c[nH]3)CC2)c(C)c1,18µM*,-30%,-29%,8%[9.22 µM],-111%,?,6.5µM*,-26%,?,34%
CC(C)(C)c1ccc(Cn2nnc3c(=O)[nH]c(C4CCN(C(=O)c5ccco5)CC4)nc32)cc1,13µM*,-19%,-20%,·,·,i,18µM*,?,-21%,4%
CCN1C(=NCCc2ccccn2)N[C@@H](c2cccc(C(F)(F)F)c2)C(C(=O)OC)=C1C,10%,-9%,-3%,·,·,i,·,·,·,·
COC1=C2C[C@H](C)C[C@H](OC)[C@H](O)[C@@H](C)/C=C(/C)[C@H](OC(N)=O)[C@@H](OC)/C=C\C=C(\C)C(=O)NC(=CC1=O)C2=O,·,·,·,·,-72%,·,·,·,·,·
CCCC[C@H]1COCCS(=O)(=O)N1Cc1ccc(Br)cc1,10µM*!,-18%,0%,·,·,i,?,-17%,?,16%
CC(=O)Nc1ccc(C(=O)CSc2ncn(-c3ccccc3)n2)cc1,2.8µM*,29%,-22%,-4%,-2%,i,?,-4%,3%,-3%
C[C@H](CO)N1C[C@H](C)[C@@H](CN(C)C(=O)Nc2ccc(C(F)(F)F)cc2)Oc2ccc(NS(=O)(=O)c3ccccc3)cc2C1=O,6.3µM*,0%,-16%,·,·,?,?,1%,?,1%
O=C(Nc1ccc(Cl)c(Cl)c1)Nc1ccc(N2CCCC2)c(S(=O)(=O)Nc2ccccc2Cl)c1,3.2µM*,?,-26%,?,15%[10 µM],?,4.6µM*,7.3µM*,0.58µM*,86%
Cc1ccc(CNC(=O)c2cc3c(C)nc4ccccc4c3o2)cc1,?,?,-15%,11µM*,36%[10 µM],?,18µM*,-25%,-8%,24%
Cc1ccc(NC(=O)c2ccoc2C)cc1C,-11%,76%,-42%,2%,·,i,·,·,·,·
NC(Cc1ccccc1)c1csc(NC(=O)Nc2ccccc2Oc2ccccc2)n1 (stereo unspecified),?,?,-104%,·,·,?,·,·,·,·
O=C(NC(=S)Nc1cccc(Cl)c1Cl)C1CC1,1.3µM*,43%,-24%,·,·,i,1.8µM*,3.7µM*,15µM*,63%
O=C(Oc1ccc(Cl)c2cccnc12)c1ccco1,8.9µM*,-20%,-52%,?,-67%[10 µM],i,-2%,-15%,22%,4%
SMILES,TGFb inhibitor,ATXN2 expr inh,HepG2 tox-1,HttQ103 aggreg,HTT cytoprotect,S2 tox,TGFb CAGA inh,HepG2 tox-2,CCL64 TGFb inh,COP TGFb inh
O=C(c1cc(-c2ccc(Br)cc2)nc2ccccc12)N1CCN(c2ccccc2O)CC1,11µM*,12%,-2%,·,·,i,6.5µM*,?,?,2%
Cc1cccc(C2=N[C@@H](CC(C)C)CO2)c1,·,·,·,·,-31%[96.6 µM],·,·,·,·,·
CC(N)(C(=O)O)c1cccc(CC(=O)O)c1 (stereo unspecified),·,·,·,·,-21%,·,·,·,·,·
Cc1ccc(C)c(CN2C[C@H](Sc3ccccn3)C[C@H]2C(=O)Nc2ccc3sc(C)nc3c2)c1,·,·,·,·,·,i,·,·,·,·
COCCN(C)C(=O)c1cnn(-c2ncc3c(n2)-c2ccccc2CCC3)c1C1CC1,·,·,·,·,·,i,·,·,·,·
O=C1N[C@@H](Cc2c[nH]c3ccccc23)COC(=O)[C@@H](Cc2ccc(F)cc2)CC/C=C/C[C@@H]1CC(=O)N(CCO)Cc1ccccc1,8.9µM*,?,-2%,·,·,?,5.8µM*,-8%,?,21%
